Test results: PubChem BioAssay AID588342 (National Center for Advancing Translational Sciences (NCATS), 2011)
Out of some 360,000 compounds screened, about 25,000 (6.9%) were called active. Roughly 9% stayed inconclusive and do not appear here. This excerpt belongs to a sample that is enriched for actives. Unmarked numbers belong to inactive results. The call rests on the fitted dose curve; in most records, active means well fitted inhibition curve with a large enough effect; inconclusive means small, poorly fitted or top-dose-only effect; inactive means flat fitted curve, though single readings scatter.

Molecular target: Luciferin 4-monooxygenase (Photinus pyralis) (UniProt P08659)
Experiment: qHTS profiling assay for firefly luciferase inhibitor/activator using purifed enzyme and Km concentrations of substrates (counterscreen for miR-21 project); further: nearly all actives have a fitted effect of over 55% in size;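 on activity change, negative = inhibition: plate controls were vehicle for no effect and reference inhibitor for full effect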
Conditions: purified FLuc, luminescence inhibition; series mostly up to 57.5 µM; activity change, negative = inhibition: at the top concentration
Description: MLPCN Grant: 1 R21 NS059478-01 (miR-21 grant) Assay Provider: NCGC NCGC Assay Overview: Firefly (Photinus pyralis) luciferase is one of the most commonly used transcriptional reporters for a number of reasons. It is considered one of the more dynamically responsive reporters -that is, responsive to changes in reporter transcription - as it requires no post-translational modifications and is enzymatically active directly after protein synthesis (Wood, 1998). Additionally, the half-life of the luciferase protein is short relative to other reporter-gene products (Wood, 1995). Whereas reporters with long half-lives potentially allow for increased signal due to accumulation of reporter-gene product, once accumulated in the cell, dynamic changes in reporter-gene expression may be difficult to detect(Fan and Wood, 2007; Almond et al., 2004). It has been shown that wild-type P. pyralis luciferase has a half-life of approximately […] hours in mammalian cells (Thompson et al., 1991). Firefly luciferase reporter-gene assays are also generally considered one of the most sensitive assay types (Wood, 1995; Wood, 1998). Although light produced in a bioluminescence reaction is of lower intensity than that produced during fluorescence emission, this is offset by little to no background light inherent to luminescent assays. Thus the luciferase reporter can be expressed at much lower levels than fluorescent proteins while still providing robust signal. # However, it was initially observed, in 1991, by Thompson et al., that compounds that resemble the substrates of firefly luciferase (FLuc) can act as competitive inhibitors of the enzyme, and that these compounds, upon interaction with luciferase in the cell, can actually stabilize the protein and increase its half-life. Accumulated intracellular FLuc protein can be measured as an increase in luminescence signal, upon addition of detection reagents (which contain high concentrations of FLuc substrates) commonly used in high-throughput screening. In cell-based reporter gene assays that use FLuc as the reporter gene to quantitate the potential influence of a given compound against the target biology, this apparent increase in luminescence can mistakenly be interpreted as identification of a compound that is active against the target of interest. This is the case for the miR-21 FLuc reporter gene assay used to identify inhibitors of the miR-21 pathway (PubChem AID 2289) - compounds of interest will inhibit miR-21 biogenesis/expression or activity, and are identified by causing an increase in luminescence, due to increased FLuc translation. However, FLuc inhibitory compounds that stabilize the FLuc protein will give an identical read-out, making it difficult to distinguish compounds that are active against the target from those active against FLuc. Previous profiling work to determine the prevalence of compounds that affect FLuc enzymatic activity (PubChem AID 411) identified that ~3% of the MLSMR library (then at ~72K) inhibited FLuc. […] Since the MLSMR had grown to ~350K compounds, and since it was expected that a significant percentage of compounds found active in the miR-21 FLuc assay would be FLuc inhibitors, the library was screened for activity against FLuc using a biochemical assay of purified FLuc and KM concentrations of FLuc substrates (D-luciferin and ATP).
NCGC Assay Protocol Summary: Reagents: 50mM Tris acetate, pH 7.5; 10mM Mg acetate; 10uM D-luciferin (Sigma #L9504); 10uM ATP; 0.01% Tween-20; 0.05% BSA; 10nM P. pyralis luciferase (Sigma #L9506) Control compounds used were two known firefly luciferase inhibitors (compounds (2) and (5) in Auld et al., 2010), and DMSO. […]

Chain of Luciferin 4-monooxygenase (Photinus pyralis) (P08659 whole entry, looked up): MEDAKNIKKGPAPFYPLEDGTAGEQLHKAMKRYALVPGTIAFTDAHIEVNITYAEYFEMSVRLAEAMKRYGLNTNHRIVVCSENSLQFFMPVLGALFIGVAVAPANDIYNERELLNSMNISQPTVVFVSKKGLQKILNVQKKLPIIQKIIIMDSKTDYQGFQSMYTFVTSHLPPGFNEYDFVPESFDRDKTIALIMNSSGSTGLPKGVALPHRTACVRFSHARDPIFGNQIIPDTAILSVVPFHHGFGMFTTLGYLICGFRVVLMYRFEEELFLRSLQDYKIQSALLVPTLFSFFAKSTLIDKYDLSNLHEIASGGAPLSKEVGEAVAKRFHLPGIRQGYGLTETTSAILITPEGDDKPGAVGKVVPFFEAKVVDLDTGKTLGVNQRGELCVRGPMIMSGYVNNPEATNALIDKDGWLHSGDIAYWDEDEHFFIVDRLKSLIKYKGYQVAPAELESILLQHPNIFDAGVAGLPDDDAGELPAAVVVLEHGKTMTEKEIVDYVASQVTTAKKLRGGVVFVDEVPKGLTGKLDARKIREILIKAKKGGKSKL

Compound	activity change, negative = inhibition	Potency
COC(=O)c1cc2occc2n1Cc1nc(-c2ccc(C)cc2)oc1C	4.5%	–
COc1ccc(C(=O)N/N=C(\C)CC(=O)Nc2ccc(Cl)cn2)cc1	-14.9%	–
Cc1nn(CC(=O)Nc2ccc(C#N)cc2)c(C)c1[N+](=O)[O-]	1.77%	–
CC(C)CC(=O)Nc1ccc(Cc2ccncc2)cc1	-0.47%	–
CN1C(=O)c2[nH]nc(-c3ccc(F)cc3)c2C1c1ccccn1 (stereo unspecified)	-3.01%	–
CN(C)c1cc(N)c2ccccc2n1 (tested in a mixture with another compound)	-2.37%	–
CCOc1cccc2cc(C(=O)OCC(=O)Nc3c(C)cccc3CC)c(=O)oc12	–	15.1 µM (active)
O=C(Nc1c(-c2ccc(F)cc2)nc2ccccn12)c1cccc(F)c1	-11.9%	–
Cc1ccc(-c2cc(N)on2)cc1	–	16.9 µM (active)
CCn1c(CN2CCC(C)CC2)nc2cc(NC(=O)c3ccccc3[N+](=O)[O-])ccc21	5.45%	–
Cc1ccc(NC(=O)c2oc3ccc(S(=O)(=O)N4CCCCC4)cc3c2C)cc1Cl	-0.833%	–
O=C(NCCc1c[nH]c2ccccc12)C1CCN(Cc2ccc(Br)cc2)CC1	-0.302%	–
O=C(CCCN=C1NS(=O)(=O)c2ccccc21)OCC(=O)c1ccc(F)c(F)c1	0.261%	–
Cc1cc(-n2nc(C)cc2C)n2nc(C)c(-c3ccccc3)c2n1	5.57%	–
Cc1ccc(C)c(NC(=O)COC(=O)CSc2ccccc2)c1	6.9%	–
CC1(C)NC(=O)N(CC(=O)N2CCN(S(=O)(=O)c3ccccc3F)CC2)C1=O	3.62%	–
COc1ccccc1NC(=O)c1cc(Cl)nc2ccccc12	-8.53%	–
COc1cccc2sc(Nc3nc(C)c(C(C)=O)s3)nc12	–	6.75 µM (active)
COc1cc2ccccc2cc1C(=O)N(CCN(C)C)c1nc2c(F)cccc2s1	-0.155%	–
CSc1oc(-c2cccs2)nc1S(=O)(=O)c1ccc(Br)cc1	-9.22%	–
Cc1ccccc1-c1nc2scc(CCNC(=O)C(=O)Nc3ccc(F)cc3F)n2n1	0.856%	–
Cc1nnc2n1N=C(c1ccc3c(c1)NC(=O)CO3)CS2	-2.33%	–
Cc1ccc(NC(=S)NC2CCCC2)cc1	–	10.7 µM (active)
O=C(c1ccc2ccccc2n1)N1CCN(c2ccccc2Cl)CC1	–	16.9 µM (active)
Cc1noc(C)c1/C=N/Nc1ccc2ccccc2n1	–	1.69 µM (active)
Cc1cc(/C=C2/C(=N)N3C(=NC2=O)SN=C3S(C)(=O)=O)c(C)n1-c1ccccc1	–	0.536 µM (active)

Compound	activity change, negative = inhibition	Potency
CC(=O)Nc1ccc(NC(=O)COc2ccc(-c3ccccc3)cc2)cc1	-2.67%	–
CCOC(=O)c1cc2c(=O)n3ccccc3nc2n(Cc2ccco2)c1=NC(=O)c1ccc(F)cc1	-0.239%	–
Oc1ccc2ccccc2c1C=Nc1ccccc1	–	16.9 µM (active)
Cc1cccc(C)c1NC(=O)CNC(=O)c1ccc2c(c1)OCCO2	-2.86%	–
CC(C)(C)c1cc2cccnc2n1Cc1ccccc1	-1.13%	–
COc1cccc(C(=O)Nc2cccnc2)c1OC	-16.4%	–
Cc1cc2n(n1)C(c1cc(C(C)(C)C)c(O)cc1O)Nc1ccccc1-2 (stereo unspecified)	-15.3%	–
O=C(c1ccccc1F)N1CCC(c2nc3c(nnn3Cc3cccc(F)c3)c(=O)[nH]2)CC1	-15.3%	–
CC(C)(C)c1ccc(C(=O)N2CCC(C(=O)N3CCCCC3)CC2)cc1	1.12%	–
COCCN1C(=O)C(=O)/C(=C(/O)c2ccc(S(=O)(=O)N3CCOCC3)cc2)C1c1ccc(O)c(OC)c1 (stereo unspecified)	3.35%	–
O=C(c1cn(-c2ccccc2)nc1-c1cccnc1)N1CCN(S(=O)(=O)c2ccccc2F)CC1	-17.1%	–
Cc1ccccc1NC(=O)Cn1c(=O)n(CC2CCC(C(=O)NCCc3ccccc3)CC2)c(=O)c2ccccc21 (stereo unspecified)	-0.569%	–
Cc1cc2c(=O)n(C)c(SCC(=O)c3cc4ccccc4o3)nc2s1	4.57% [at 2.3 µM]	–
Nc1ncc(S(=O)(=O)Nc2ccc(OC(F)(F)F)cc2)cn1	-18.2%	–
O=C(/C=C/c1ccccc1[N+](=O)[O-])OCC(=O)N1CCCC1	-2.54%	–
O=C(O)Cc1ccc(NCc2ccccc2Cl)cc1	–	7.57 µM (active)
COc1ccc(/C=N/NC(=O)c2ccc(Cl)cc2)cc1COC(C)=O	-13.1%	–
COc1ccccc1C1CCN(C(=S)Nc2ccc(Br)cc2)CC1	-5.06%	–
Clc1ccc2nc(CSc3ccccc3)cn2c1	–	0.849 µM (active)
CCCCC(=O)OC1=CN(Cc2ccccc2)S(=O)(=O)c2ccccc21	5.5%	–
Cc1cc(C)cc(NC(=O)CSc2oc(-c3ccccc3)nc2S(=O)(=O)c2ccc(Cl)cc2)c1	-3.79%	–
CC(NC(=O)Nc1cccc([N+](=O)[O-])c1)c1ccc2c(c1)OCO2 (stereo unspecified)	-1.01%	–
CCOC(=O)CNC(=O)c1nn(-c2cccc(OC)c2)c(=O)c2ccccc12	-18.1%	–
O=C(CSc1nnc(C2CC2)n1Cc1ccccc1)Nc1cccnc1Cl	-1.59%	–
CC(C)(C)NC(=O)NCc1ccco1	-2.22%	–
